Drawing on paper PMC7862700, “An all-to-all approach to the identification of sequence-specific readers for epigenetic DNA modifications on cytosine”, this text covers binding signal for eight sequences.

Holding throughout (test): DAPPL (digital affinity profiling via proximity ligation, sequencing); 10 mM Tris-HCl pH 7.5, 50 mM NaCl, 1 mM DTT, 4% glycerol, room temperature, 30 min; GST-TFs on glutathione beads, 16-mer random dsDNA library, 0.1% formaldehyde crosslink after washing; high values mean tight binding
What all share (settings): protein: recombinant; tags: N-terminal GST; dsDNA, one strand shown

One experiment addresses T1, FLI1 (Homo sapiens, UniProt Q01543 1-452).
T1 sequence: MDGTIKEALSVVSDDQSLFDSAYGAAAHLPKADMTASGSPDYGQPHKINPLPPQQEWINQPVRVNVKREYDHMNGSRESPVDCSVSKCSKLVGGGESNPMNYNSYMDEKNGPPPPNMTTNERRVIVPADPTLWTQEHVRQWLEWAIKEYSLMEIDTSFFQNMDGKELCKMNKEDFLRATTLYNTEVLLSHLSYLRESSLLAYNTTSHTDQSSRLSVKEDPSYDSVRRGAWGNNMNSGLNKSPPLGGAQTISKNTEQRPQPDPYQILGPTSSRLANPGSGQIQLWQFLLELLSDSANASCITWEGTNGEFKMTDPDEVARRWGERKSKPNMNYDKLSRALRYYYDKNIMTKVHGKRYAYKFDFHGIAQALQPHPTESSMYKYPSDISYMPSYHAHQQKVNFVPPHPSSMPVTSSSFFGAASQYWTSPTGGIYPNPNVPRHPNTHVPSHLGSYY
The essentials:
(§1)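 A tag-only sample was pooled with DNA-barcoded human transcription factors that had been expressed in yeast as GST fusions and captured on glutathione beads. The pools were incubated for 30 min at room temperature with 200 nmole of a random double-stranded 16-mer DNA library in Tris/NaCl/DTT/glycerol buffer, then washed, crosslinked with 0.1% formaldehyde, proximity-ligated (BsaI/T4 ligase, 1 h, 37 °C), PCR-amplified and sequenced on an Illumina NextSeq500. Binding signal is each hexamer's read frequency for a factor divided by its frequency for the tag-only sample.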

Another experiment concerns the target T2, ELK1 (Homo sapiens, UniProt P19419 1-428).
T2 sequence: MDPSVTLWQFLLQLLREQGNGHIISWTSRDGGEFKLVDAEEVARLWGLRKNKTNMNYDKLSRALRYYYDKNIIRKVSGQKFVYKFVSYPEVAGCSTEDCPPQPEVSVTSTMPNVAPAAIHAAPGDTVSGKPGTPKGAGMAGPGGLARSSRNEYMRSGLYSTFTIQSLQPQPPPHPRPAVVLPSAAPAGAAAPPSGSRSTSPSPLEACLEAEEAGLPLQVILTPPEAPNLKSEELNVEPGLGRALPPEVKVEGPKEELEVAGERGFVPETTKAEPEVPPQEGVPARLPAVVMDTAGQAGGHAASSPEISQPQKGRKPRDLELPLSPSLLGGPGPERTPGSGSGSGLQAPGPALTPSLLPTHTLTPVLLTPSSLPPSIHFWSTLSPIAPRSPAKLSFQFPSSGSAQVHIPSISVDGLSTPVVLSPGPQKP
The essentials:
as §1

Another experiment deals with T3, GABPA (Homo sapiens, UniProt Q06546 1-454).
T3 sequence: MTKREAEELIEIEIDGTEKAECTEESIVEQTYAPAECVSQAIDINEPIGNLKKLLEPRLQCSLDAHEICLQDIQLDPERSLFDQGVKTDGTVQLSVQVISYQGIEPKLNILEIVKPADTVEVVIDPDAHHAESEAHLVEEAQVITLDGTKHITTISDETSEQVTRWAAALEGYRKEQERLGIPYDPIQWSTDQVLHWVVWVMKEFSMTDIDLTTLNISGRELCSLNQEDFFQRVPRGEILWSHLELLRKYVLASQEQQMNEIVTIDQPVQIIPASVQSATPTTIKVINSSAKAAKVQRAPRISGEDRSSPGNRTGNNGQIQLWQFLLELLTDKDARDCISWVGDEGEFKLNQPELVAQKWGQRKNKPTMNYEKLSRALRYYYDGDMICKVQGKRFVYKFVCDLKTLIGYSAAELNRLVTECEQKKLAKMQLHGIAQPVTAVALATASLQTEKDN
The essentials: as §1

The target in a further experiment is T4, ERG (Homo sapiens, UniProt P11308 1-479).
T4 sequence: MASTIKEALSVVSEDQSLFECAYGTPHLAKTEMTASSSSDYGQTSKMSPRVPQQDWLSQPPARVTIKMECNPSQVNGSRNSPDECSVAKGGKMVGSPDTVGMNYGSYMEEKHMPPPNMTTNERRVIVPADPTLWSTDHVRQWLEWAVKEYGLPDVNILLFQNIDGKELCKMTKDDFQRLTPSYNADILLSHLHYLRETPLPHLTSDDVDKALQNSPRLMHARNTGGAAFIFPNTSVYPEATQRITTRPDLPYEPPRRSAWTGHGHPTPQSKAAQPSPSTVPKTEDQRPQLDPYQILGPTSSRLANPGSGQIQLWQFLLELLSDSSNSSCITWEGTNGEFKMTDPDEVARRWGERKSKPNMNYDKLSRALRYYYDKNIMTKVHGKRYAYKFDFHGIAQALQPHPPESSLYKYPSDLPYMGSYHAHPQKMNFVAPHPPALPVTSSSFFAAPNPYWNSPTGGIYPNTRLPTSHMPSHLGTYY
Summed up: as §1

The target of a further experiment is ELF1 (Homo sapiens, UniProt P32519 1-619). The essentials: as §1
Sequence of ELF1 (P32519 whole entry): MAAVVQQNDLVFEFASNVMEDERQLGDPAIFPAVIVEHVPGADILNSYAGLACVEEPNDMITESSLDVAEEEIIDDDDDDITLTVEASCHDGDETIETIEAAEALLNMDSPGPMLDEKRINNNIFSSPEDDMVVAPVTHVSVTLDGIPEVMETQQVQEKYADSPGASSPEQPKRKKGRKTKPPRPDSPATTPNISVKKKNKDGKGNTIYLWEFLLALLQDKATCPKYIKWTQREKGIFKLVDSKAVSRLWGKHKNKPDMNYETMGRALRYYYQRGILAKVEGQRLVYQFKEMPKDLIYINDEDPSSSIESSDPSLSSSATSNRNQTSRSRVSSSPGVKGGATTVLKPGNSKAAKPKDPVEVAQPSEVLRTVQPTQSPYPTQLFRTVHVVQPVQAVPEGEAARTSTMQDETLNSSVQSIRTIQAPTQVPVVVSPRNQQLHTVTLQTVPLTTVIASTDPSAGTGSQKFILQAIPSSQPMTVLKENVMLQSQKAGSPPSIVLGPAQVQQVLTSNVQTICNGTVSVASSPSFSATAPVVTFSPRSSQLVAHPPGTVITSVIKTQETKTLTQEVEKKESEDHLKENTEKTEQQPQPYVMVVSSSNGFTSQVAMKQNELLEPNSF
A further experiment addresses T5, EHF (Homo sapiens, UniProt Q9NZC4 1-300).
T5 sequence: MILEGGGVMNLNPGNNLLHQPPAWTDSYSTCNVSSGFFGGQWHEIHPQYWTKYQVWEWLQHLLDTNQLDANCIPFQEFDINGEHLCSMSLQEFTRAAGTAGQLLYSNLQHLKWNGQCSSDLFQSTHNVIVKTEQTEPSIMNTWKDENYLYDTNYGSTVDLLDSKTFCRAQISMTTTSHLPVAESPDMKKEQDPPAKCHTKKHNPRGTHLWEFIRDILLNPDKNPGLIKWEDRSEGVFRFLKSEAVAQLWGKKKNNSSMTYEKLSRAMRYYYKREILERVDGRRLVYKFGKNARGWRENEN
Summed up: as §1

The next experiment has as its target SPI1 (Homo sapiens, UniProt P17947 1-270). The essentials:
as §1

A further experiment has as its target SPIB (Homo sapiens, UniProt Q01892 1-262). The essentials:
as §1

Another experiment deals with T6, ELK3 (Homo sapiens, UniProt P41970 1-407).
T6 sequence: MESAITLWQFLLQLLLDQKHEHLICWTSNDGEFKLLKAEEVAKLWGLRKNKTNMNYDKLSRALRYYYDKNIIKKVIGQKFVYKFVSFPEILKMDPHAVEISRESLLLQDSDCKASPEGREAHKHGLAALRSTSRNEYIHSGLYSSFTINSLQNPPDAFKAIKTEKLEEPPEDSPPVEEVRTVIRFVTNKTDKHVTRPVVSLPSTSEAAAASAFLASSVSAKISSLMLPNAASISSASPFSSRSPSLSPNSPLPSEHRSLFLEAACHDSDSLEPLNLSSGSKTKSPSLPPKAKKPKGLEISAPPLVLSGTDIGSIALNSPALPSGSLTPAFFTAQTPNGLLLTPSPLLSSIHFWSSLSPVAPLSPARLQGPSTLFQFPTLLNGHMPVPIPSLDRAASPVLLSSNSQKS
The essentials: as §1

Sequence of SPIB (Q01892 whole entry): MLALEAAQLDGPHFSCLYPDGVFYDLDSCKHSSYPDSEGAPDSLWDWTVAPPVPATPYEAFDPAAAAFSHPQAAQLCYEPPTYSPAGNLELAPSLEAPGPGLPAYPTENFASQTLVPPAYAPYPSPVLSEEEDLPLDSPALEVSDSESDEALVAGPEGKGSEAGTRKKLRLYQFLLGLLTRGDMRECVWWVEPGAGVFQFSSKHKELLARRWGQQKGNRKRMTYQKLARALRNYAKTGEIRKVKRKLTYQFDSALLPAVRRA

On to ACTCAT, for which the binding signal is 1.47 fold enrichment (6-mer frequency, TF over GST control) with FLI1; 1.34 fold enrichment (6-mer frequency, TF over GST control) with ELK1; 1.36 fold enrichment (6-mer frequency, TF over GST control) in the experiment with GABPA; 1.16 fold enrichment (6-mer frequency, TF over GST control) with ERG; 1.33 fold enrichment (6-mer frequency, TF over GST control) with ELF1; 1.25 fold enrichment (6-mer frequency, TF over GST control) with EHF. The binding signal in the experiment with SPI1 was 1.23 fold enrichment (6-mer frequency, TF over GST control); in the experiment with SPIB, 1.35 fold enrichment (6-mer frequency, TF over GST control); in the experiment with ELK3, 1.34 fold enrichment (6-mer frequency, TF over GST control).
For the sequence ATATGG, the binding signal in the experiment with FLI1 is 1.13 fold enrichment (6-mer frequency, TF over GST control); in the experiment with ELK1 it was 1.31 fold enrichment (6-mer frequency, TF over GST control); in the experiment with GABPA it was 1.28 fold enrichment (6-mer frequency, TF over GST control); with ERG, 1.36 fold enrichment (6-mer frequency, TF over GST control); with ELF1, 1.26 fold enrichment (6-mer frequency, TF over GST control); with EHF, 1.27 fold enrichment (6-mer frequency, TF over GST control). Also, the binding signal is 1.17 fold enrichment (6-mer frequency, TF over GST control) with SPI1; 1.24 fold enrichment (6-mer frequency, TF over GST control) with SPIB; 1.25 fold enrichment (6-mer frequency, TF over GST control) in the experiment with ELK3.
As for TTGACC, the binding signal was 1.4 fold enrichment (6-mer frequency, TF over GST control) with FLI1; 1.44 fold enrichment (6-mer frequency, TF over GST control) in the experiment with ELK1; 1.56 fold enrichment (6-mer frequency, TF over GST control) with GABPA; 1.49 fold enrichment (6-mer frequency, TF over GST control) in the experiment with ERG; 1.43 fold enrichment (6-mer frequency, TF over GST control) in the experiment with ELF1; 1.46 fold enrichment (6-mer frequency, TF over GST control) with EHF. The binding signal in the experiment with SPI1 is 1.34 fold enrichment (6-mer frequency, TF over GST control); with SPIB, 1.46 fold enrichment (6-mer frequency, TF over GST control); with ELK3, 1.54 fold enrichment (6-mer frequency, TF over GST control).
Take GGCCTA: the binding signal with FLI1 is 1.15 fold enrichment (6-mer frequency, TF over GST control); with ELK1, 1.22 fold enrichment (6-mer frequency, TF over GST control); with GABPA it was 1.31 fold enrichment (6-mer frequency, TF over GST control); with ERG, 1.37 fold enrichment (6-mer frequency, TF over GST control); in the experiment with ELF1 it was 1.3 fold enrichment (6-mer frequency, TF over GST control); with EHF it was 1.23 fold enrichment (6-mer frequency, TF over GST control). The binding signal was 1.03 fold enrichment (6-mer frequency, TF over GST control) with SPI1; 1.04 fold enrichment (6-mer frequency, TF over GST control) with SPIB; 1.1 fold enrichment (6-mer frequency, TF over GST control) in the experiment with ELK3.
As to AATCCG, the binding signal with FLI1 is 1.53 fold enrichment (6-mer frequency, TF over GST control); with ELK1 it was 1.62 fold enrichment (6-mer frequency, TF over GST control); with GABPA, 1.44 fold enrichment (6-mer frequency, TF over GST control); with ERG, 1.84 fold enrichment (6-mer frequency, TF over GST control); in the experiment with ELF1, 1.5 fold enrichment (6-mer frequency, TF over GST control); with EHF, 1.55 fold enrichment (6-mer frequency, TF over GST control). In addition, the binding signal in the experiment with SPI1 is 1.59 fold enrichment (6-mer frequency, TF over GST control); with SPIB, 1.68 fold enrichment (6-mer frequency, TF over GST control); with ELK3 it was 1.5 fold enrichment (6-mer frequency, TF over GST control).
As for ATGTGC, the binding signal with FLI1 was 1.05 fold enrichment (6-mer frequency, TF over GST control); in the experiment with ELK1 it was 1.1 fold enrichment (6-mer frequency, TF over GST control); with GABPA it was 1.1 fold enrichment (6-mer frequency, TF over GST control); with ERG, 1.14 fold enrichment (6-mer frequency, TF over GST control); with ELF1 it was 1.19 fold enrichment (6-mer frequency, TF over GST control); with EHF, 1.05 fold enrichment (6-mer frequency, TF over GST control). Besides, the binding signal is 1.06 fold enrichment (6-mer frequency, TF over GST control) with SPI1; 1.15 fold enrichment (6-mer frequency, TF over GST control) in the experiment with SPIB; 1.09 fold enrichment (6-mer frequency, TF over GST control) with ELK3.
For the sequence CCCTCT, the binding signal in the experiment with FLI1 is 1.31 fold enrichment (6-mer frequency, TF over GST control); in the experiment with ELK1 it was 1.43 fold enrichment (6-mer frequency, TF over GST control); in the experiment with GABPA, 1.37 fold enrichment (6-mer frequency, TF over GST control); with ERG it was 1.25 fold enrichment (6-mer frequency, TF over GST control); with ELF1 it was 1.28 fold enrichment (6-mer frequency, TF over GST control); in the experiment with EHF, 1.3 fold enrichment (6-mer frequency, TF over GST control). For the same sequence, the binding signal was 1.28 fold enrichment (6-mer frequency, TF over GST control) with SPI1; 1.56 fold enrichment (6-mer frequency, TF over GST control) with SPIB; 1.51 fold enrichment (6-mer frequency, TF over GST control) in the experiment with ELK3.
As for CGATAG, the binding signal with FLI1 was 1.07 fold enrichment (6-mer frequency, TF over GST control); with ELK1, 1.11 fold enrichment (6-mer frequency, TF over GST control); in the experiment with GABPA it was 1.18 fold enrichment (6-mer frequency, TF over GST control); in the experiment with ERG, 1.16 fold enrichment (6-mer frequency, TF over GST control); with ELF1, 1.15 fold enrichment (6-mer frequency, TF over GST control); with EHF, 1.05 fold enrichment (6-mer frequency, TF over GST control). The binding signal with SPI1 is 1.1 fold enrichment (6-mer frequency, TF over GST control); in the experiment with SPIB, 1.07 fold enrichment (6-mer frequency, TF over GST control); in the experiment with ELK3 it was 1.11 fold enrichment (6-mer frequency, TF over GST control).
